Compound activity as filed in PubChem.
RAD54 branch: blocks human RAD54 Holliday junction branch migration; inhibition, % at 10.4 µM; 0.14% of 360,000 active; FAM/BHQ fluorescence;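 active means mean normalized replicate activity at least 40 and at least half of replicates scoring 40 or more; inconclusive means only one of the two criteria met; inactive means mean below 40 and under half of replicates reaching 40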;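 further: inhibitors cause a drop in the FAM fluorescence signal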
ABCB6 inh MLPCN: blocks the human ABCB6 transporter. AID 602162. 0.19% of 360,000 active. fluorescence ratio to DMSO, % at 10 µM. Q9NP58. K562-ABCB6 porphyrin accumulation, flow cytometry, 1 h; hits give low values;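 active means fluorescence ratio to DMSO below 75%, the collection mean minus 3 SD; inconclusive means too few cells collected in the well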;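 further: signal is porphyrin accumulated inside mitochondria; lower ratio means ABCB6 inhibition with less porphyrin fluorescence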
Target sequence (Q9NP58 whole entry, looked up): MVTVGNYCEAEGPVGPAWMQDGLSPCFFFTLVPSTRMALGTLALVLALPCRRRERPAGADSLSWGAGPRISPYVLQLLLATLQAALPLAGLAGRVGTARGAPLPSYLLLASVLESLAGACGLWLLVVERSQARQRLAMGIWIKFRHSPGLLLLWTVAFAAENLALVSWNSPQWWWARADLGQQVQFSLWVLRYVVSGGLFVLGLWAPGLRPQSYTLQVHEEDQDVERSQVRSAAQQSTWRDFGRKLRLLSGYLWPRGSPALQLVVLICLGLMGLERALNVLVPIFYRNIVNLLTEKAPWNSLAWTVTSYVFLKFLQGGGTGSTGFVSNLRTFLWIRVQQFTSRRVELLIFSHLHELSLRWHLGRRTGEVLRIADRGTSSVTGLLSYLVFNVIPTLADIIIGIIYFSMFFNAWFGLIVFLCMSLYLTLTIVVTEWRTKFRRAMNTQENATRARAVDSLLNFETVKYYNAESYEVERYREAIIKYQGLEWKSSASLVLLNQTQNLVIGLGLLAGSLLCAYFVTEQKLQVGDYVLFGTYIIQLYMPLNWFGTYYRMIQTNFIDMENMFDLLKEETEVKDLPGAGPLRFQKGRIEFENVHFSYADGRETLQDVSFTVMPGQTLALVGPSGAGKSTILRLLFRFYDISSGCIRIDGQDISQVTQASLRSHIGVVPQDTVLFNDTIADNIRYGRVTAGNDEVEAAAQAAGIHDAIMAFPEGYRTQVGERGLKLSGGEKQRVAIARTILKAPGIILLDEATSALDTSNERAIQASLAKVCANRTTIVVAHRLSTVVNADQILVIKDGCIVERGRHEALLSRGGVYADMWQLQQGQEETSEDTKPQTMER
N-glyco inh: N-linked glycosylation inhibition | D54 ERlucT glycosylation luciferase reporter, 24 h; percent of 100 nM tunicamycin response | reporter increase, % at 12.5 µM | 0.23% of 360,000 active;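 active means mean luciferase reporter signal, scaled so untreated is 0 and the glycosylation-blocking control 100, at or above a set limit in every replicate; inconclusive means mean reaches the limit but not every replicate does; inactive means mean below the limit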;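 further: luciferase carries N-glycosylation sites so blocking glycosylation raises the light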
Myeloid diff MLP: myeloid differentiation induction; ER-HoxA9 myeloid progenitors, lysozyme-GFP differentiation, flow cytometry; calls only at 10 µM; 1% of 360,000 active;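 active means normalized GFP-positive differentiation at or above the plate's own cutoff, the solvent-only control mean plus 3 SD; inconclusive means no clear call, values can overlap the other calls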;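 further: cells exposed to compound for four days before flow analysis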
Vif inh: HIV Vif inhibition | inhibition, % at 7.49 µM | AID 602346 | HEK293T cells, Vif self-association by quenched fluorescence, imaging, 24 h | 0.35% of 340,000 active; in the data active means inhibition above about 50%, passing the limit was not always enough; inconclusive means no clear call, values can overlap the other calls; inactive means below about 31%
Myeloid diff: myeloid differentiation induction | shares compounds with Myeloid diff MLP | ER-HoxA9 myeloid progenitors, GFP/Mac1 double-positive flow | calls only | 2% of 2,300 active | AID 651706;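 active means share of green or green-and-red cells above 9 and 9% in run 1 or 4 and 3% in run 2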
GFP autofluor: flagged as fluorescent in myeloid differentiation counter-screen; shares compounds with Myeloid diff MLP; ER-HoxA9 myeloid progenitors, no estrogen, GFP autofluorescence flow cytometry; vehicle wells 0%, positive control 100%; fluorescence response, % (test concentration not listed); 7.4% of 2,300 active;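 active means over 5% cells positive for green fluorescent reporter, or over 2% positive for both it and APC stain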
Calls only. Compounds with a hit are over-represented: about 1.6% of the library has one in this group of screens.

How did CC1Nc2ncnc(N3CCOCC3)c2N(Cc2ccccc2)C1=O (stereo unspecified) do in these assays?
RAD54 branch: inactive; ABCB6 inh MLPCN: inactive; N-glyco inh: inactive; Myeloid diff MLP: inactive; Vif inh: inactive; Myeloid diff: inactive; GFP autofluor: inactive

Results for CC(C)C[C@H](NC(=O)N1CCn2c1nc1ccccc12)C(=O)N[C@@H](C(=O)O)c1ccccc1 ?
RAD54 branch: inactive; ABCB6 inh MLPCN: inactive; N-glyco inh: inactive; Myeloid diff MLP: active; Vif inh: inactive; Myeloid diff: inactive; GFP autofluor: inactive

Results for Cc1ccc(S(=O)(=O)Nc2ccc3c(c2)C(=O)N([C@@H](C)CO)C[C@@H](C)[C@H](CN(C)Cc2ccc(C(F)(F)F)cc2)OCCCC[C@@H](C)O3)cc1 ?
RAD54 branch: inactive

Results for CCCc1cn(CC[C@H]2CC[C@H](NS(=O)(=O)c3ccccc3Cl)[C@@H](CO)O2)nn1 ?
RAD54 branch: inactive

Results for COc1ccccc1C(=O)NCCC(=O)N1CC(=O)Nc2ccccc21 ?
RAD54 branch: inactive; ABCB6 inh MLPCN: inactive; N-glyco inh: inactive; Myeloid diff MLP: active; Vif inh: inactive; Myeloid diff: inactive; GFP autofluor: inactive

Results for C[C@@H]1CCCCO[C@H](CN(C)Cc2ccc(C(=O)O)cc2)[C@H](C)CN([C@@H](C)CO)C(=O)c2cc(NC(=O)Nc3ccc4c(c3)OCO4)ccc2O1 ?
RAD54 branch: inactive

How did COc1ccccc1Nc1ncnc2ccccc12 do in these assays?
ABCB6 inh MLPCN: inactive; N-glyco inh: inactive; Myeloid diff MLP: inactive; Vif inh: inactive; Myeloid diff: inactive; GFP autofluor: inactive

What do the screens show for `CCNC(=O)C[C@H]1CC[C@H](NC(=O)C2CCC2)[C@H](CO)O1`?
RAD54 branch: inactive

What do the screens show for `C[C@H](CO)N1C[C@H](C)[C@H](CN(C)Cc2ccccc2)Oc2cc(C3=CCCC3)ccc2S1(=O)=O`?
RAD54 branch: inactive

Results for O=C(N/N=C/c1ccc([N+](=O)[O-])o1)c1cc2ccccc2o1 ?
ABCB6 inh MLPCN: inactive; N-glyco inh: inactive; Myeloid diff MLP: inactive; Vif inh: inactive; Myeloid diff: inactive; GFP autofluor: inactive

Results for Cc1ccc(-c2nc(SCC(=O)NCC3CCCO3)c(-c3ccc(C)cc3)[nH]2)cc1 (stereo unspecified) ?
RAD54 branch: inactive; ABCB6 inh MLPCN: inactive; N-glyco inh: inactive; Myeloid diff MLP: inactive; Myeloid diff: inactive; GFP autofluor: inactive

How did COCC#Cc1cnc2c(c1)C(=O)N([C@H](C)CO)C[C@H](C)[C@@H](CN(C)Cc1ccc3c(c1)OCO3)O2 do in these assays?
RAD54 branch: inactive

Results for CC(C)CC#Cc1ccc([C@@H]2[C@@H](CO)N3CCCCN(C(=O)c4ccc5c(c4)OCO5)C[C@H]23)cc1 ?
RAD54 branch: inactive

Results for COc1cccc(-c2ccc3c(c2)[C@@H]2[C@@H](CCN2C(=O)C2CCOCC2)[C@@H](CO)N3)c1 ?
RAD54 branch: inactive

Results for Cc1noc(C)c1S(=O)(=O)Nc1ccc2c(c1)CC(=O)N([C@H](C)CO)C[C@H](C)[C@H](CN(C)S(C)(=O)=O)O2 ?
RAD54 branch: inactive

What do the screens show for `CC(C)(C)c1ccc(-c2noc(CCC(=O)Nc3cccnc3)n2)cc1`?
RAD54 branch: inactive; ABCB6 inh MLPCN: inactive; N-glyco inh: inactive; Myeloid diff MLP: inactive; Vif inh: inactive

How did COCc1cn(CC[C@H]2CC[C@@H](NC(=O)Nc3ccc(F)cc3)[C@@H](CO)O2)nn1 do in these assays?
RAD54 branch: inactive

Results for CC(OC(=O)c1cc(O)c2ccccc2c1O)C(=O)Nc1ccc(C(N)=O)cc1 (stereo unspecified) ?
RAD54 branch: inactive; ABCB6 inh MLPCN: inactive; N-glyco inh: inactive; Myeloid diff MLP: active; Vif inh: inactive; Myeloid diff: inactive; GFP autofluor: inactive

What do the screens show for `Cn1c(NCCN2CCCC2)nc2cc(-c3cccc(C(F)(F)F)c3)sc2c1=O`?
RAD54 branch: inactive; ABCB6 inh MLPCN: inactive; N-glyco inh: inactive; Myeloid diff MLP: inactive; Vif inh: inactive

How did COc1ccc(C(=O)OCc2cc(C)ccc2C)cc1S(=O)(=O)N1CCCC1 do in these assays?
RAD54 branch: inactive; ABCB6 inh MLPCN: inactive; N-glyco inh: inactive; Myeloid diff MLP: active; Vif inh: inactive; Myeloid diff: inactive; GFP autofluor: inactive

How did C[C@@H]1CN([C@@H](C)CO)C(=O)c2cc(NS(=O)(=O)c3cccs3)ccc2O[C@@H]1CN(C)S(=O)(=O)c1cn(C)cn1 do in these assays?
RAD54 branch: inactive

What do the screens show for `Cc1ccc2cc(C#N)c(SCC(=O)NCC3CCCO3)nc2c1` (stereo unspecified)?
RAD54 branch: inactive; ABCB6 inh MLPCN: inactive; N-glyco inh: inactive; Myeloid diff MLP: inactive; Vif inh: inactive; Myeloid diff: inactive; GFP autofluor: inactive

How did O=C(Nc1ccccc1)Nc1ccc2c(c1)[C@@H]1C[C@@H](CC(=O)N3CCCCC3)O[C@@H](CO)[C@@H]1O2 do in these assays?
RAD54 branch: inactive

Results for CCCCNc1c(-c2cc3ccccc3o2)nc2nc(C)cc(C)n12 ?
ABCB6 inh MLPCN: inactive; Myeloid diff MLP: active; Myeloid diff: inactive; GFP autofluor: inactive

Results for CN1C(=O)c2cc(NC(=O)C3CCCCC3)ccc2OC[C@H]2O[C@H](CC(=O)NCCc3ccncc3)CC[C@@H]21 ?
RAD54 branch: inactive

Results for COCCNC(=O)[C@H]1[C@H](CO)[C@H]2Cn3c(ccc(-c4ccc(OC)cc4)c3=O)[C@@H]1N2C(=O)NC(C)C ?
RAD54 branch: inactive

Results for Cc1ccc(C)c(NC(=O)CS(=O)(=O)c2cn(C)c3ccccc23)c1 ?
RAD54 branch: inactive; ABCB6 inh MLPCN: inactive; N-glyco inh: inactive; Myeloid diff MLP: inactive; Vif inh: inactive; Myeloid diff: inactive; GFP autofluor: inactive

How did O=C(N/N=C/c1ccncc1)c1ccccc1OCc1ccc(Br)cc1 do in these assays?
ABCB6 inh MLPCN: inactive; N-glyco inh: inactive; Myeloid diff MLP: inactive; Vif inh: inactive; Myeloid diff: inactive; GFP autofluor: inactive
